Reference: PubChem BioAssay (NCI)
The panel holds about 83,000 compounds, 20% with a hit somewhere; the sample as a whole holds those more often.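 Step 1: grow cells in 96-well plates. Step 2: add test compound at a single concentration. Step 3: incubate 48 h. Step 4: record percent growth.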 Unmarked numbers belong to inactive results. Activity calls are given as the source filed them. Rule for the calls: active = growth percent below 10; inactive = the rest.

Assays:
Experiment in all cases: NCI-60 one-dose screen, 48 h (100 = growth as untreated, 0 = no growth, -100 = all killed)
Settings in all cases: 10 µM unless noted
[1] = tested on: HCT-15 colon
[2] = tested on: HT29 colon
[3] = tested on: SNB-75 CNS
[4] = tested on: SNB-19 CNS
[5] = tested on: U251 CNS
[6] = tested on: PC-3 prostate
[7] = tested on: SK-MEL-5 melanoma
[8] = tested on: LOX IMVI melanoma
[9] = tested on: SK-MEL-28 melanoma
[10] = tested on: SK-MEL-2 melanoma
[11] = tested on: EKVX NSCLC
[12] = tested on: SN12C renal
[13] = tested on: UO-31 renal
[14] = tested on: TK-10 renal
[15] = tested on: ACHN renal
[16] = tested on: A498 renal
[17] = tested on: CCRF-CEM leukemia
[18] = tested on: MOLT-4 leukemia
[19] = tested on: CAKI-1 renal

SMILES | growth [1] | growth [2] | growth [3] | growth [4] | growth [5] | growth [6] | growth [7] | growth [8] | growth [9] [%] | growth [10] | growth [11] | growth [12] | growth [13] | growth [14] | growth [15] | growth [16] | growth [17] | growth [18] | growth [19]
COc1ccc2c(c1)c(-c1nc(-c3c[nH]c4ncccc34)cs1)cn2CCN | 43.7% | 55.9% | 56.6% | 79.4% | 66.7% | 42.8% | 72.9% | 66% | 100 | 75.2% | 50.1% | 78.2% | 48.5% | 71.9% | 41.3% | 72.2% | 55.8% | 46.4% | 
COc1ccc2c(c1)c(-c1nc(-c3c[nH]c4ncccc34)cs1)cn2CCNC(=O)OC(C)(C)C | 54.6% | 71.3% | 68.2% | 93% | 69.1% | 31.8% | 54.2% | 71.9% | 88.1 | 86.6% | 55.6% | 84.8% | 49.3% | 89.2% | 67.9% | 85.3% | 48.2% | 55.7% | 
O=c1[nH]c2c3ccncc3cc(-c3cccc(Cl)c3)c2c2cnccc12 | 43.3% | 28.1% | -21.8% (active) | 75.7% | 13.4% | 42.2% | 46.3% | 19.9% | 25 | 64.1% | 74.8% | 57.1% | 30.6% | 0.334% (active) | 17.2% |  | 56.4% | 76.9% | 63.3%
COc1cc(/C=N/Nc2ncnc3c2c(C)nn3-c2ccc(F)cc2)ccc1O | 81.1% | 92.3% | 82.5% | 93.3% | 94.4% | 73% | 56.6% | 81% | 107 | 89.9% | 87.6% | 85.1% | 64.4% | 88.7% | 92.7% | 103% | 62% | 61.7% | 
Cc1cccc(C)c1NCc1nc(-c2ccccc2)n[nH]1 | 101% | 103% | 89.7% | 94.7% | 101% | 100% | 102% | 97.9% | 96.8 | 101% | 95% | 105% | 90.6% | 101% | 96.8% |  | 110% | 98% | 
C=C1C(=O)O[C@H]2[C@H]1CC/C(Cn1cc(-c3ccc(OC)cc3)nn1)=C\CC[C@@]1(C)O[C@@H]21 | -71.4% (active) | -82% (active) | 91.4% | 69.5% | 23% | 39.4% | 41.8% | -79.3% (active) |  | 61.9% | 85.4% | 0.315% (active) | -86.2% (active) | -84.1% (active) | 6.78% (active) | 31.7% | -32.6% (active) | -32.9% (active) | -4.52% (active)
Fc1ccc(Nc2nnc(-c3ccc(Cl)cc3)o2)cc1 | 98.4% | 94.7% | 102% | 101% | 92.1% | 86.7% | 99.8% | 108% | 106 | 106% | 92.1% |  | 85.4% | 137% | 107% | 92.8% | 58.4% | 88.4% | 92.8%
CC1(c2ccccc2)OC1C(=O)O (configuration not stated) | 106% | 102% | 91.6% | 109% | 117% | 106% | 103% | 97.4% | 98.7 | 107% | 107% |  | 84.5% | 102% | 102% | 109% | 101% | 101% | 94%
O=S(=O)(NCCCNc1cc(-c2cn(-c3ccccc3)nc2-c2cccc(O)c2)ccn1)c1ccc(F)cc1 | 6.54% (active) | 0.761% (active) | 46.3% | 57.4% | 31.3% | 23% | 31.4% | 18.9% |  | 44.7% | 51.2% | 47.3% | 21.9% | 50.6% | 32.8% | 34.3% | 19.4% | 18.8% | 41.4%
CSc1ccc(N(C)c2nc(C)nc3c2CCC3)cc1 | 7.62% (active) | -9.35% (active) | 35.1% | 38.1% | 12.1% | 20.1% | -38.2% (active) | 10.2% |  | 24% | 52.6% | 18.4% | 29.3% | 56.6% | 18.3% | -8.39% (active) | 8.07% (active) | 6.54% (active) | 20.5%
COC(=O)[C@]12CC[C@@H](C)[C@H](C)[C@@H]1C1=CC(=O)[C@@H]3[C@@]4(C)C[C@@H](OC(C)=O)[C@H](OC(C)=O)[C@@](C)(COC(C)=O)[C@@H]4C(=O)C[C@@]3(C)[C@]1(C)CC2 | 38.5% | 40.4% | 55.6% | 57% | 40.7% | 2.41% (active) | 20% | 50.8% |  | 75.6% | 57.8% | 57.1% | 42.5% | 74% | 31.8% | 53% | 17% | 4.9% (active) | 30.5%
CC[C@]12C=CCN3CC[C@@]4(c5cc([C@H]6CCC(=O)N6)c(OC)cc5N(C)[C@H]4[C@@](O)(C(=O)OC)[C@@H]1OC(C)=O)[C@@H]32 | 104% [2.5 µM] | 103% [2.5 µM] | 81.6% [2.5 µM] | 105% [2.5 µM] | 98.3% [2.5 µM] | 95.5% [2.5 µM] | 99.8% [2.5 µM] | 108% [2.5 µM] |  | 98.4% [2.5 µM] | 111% [2.5 µM] | 96.9% [2.5 µM] | 86.3% [2.5 µM] | 106% [2.5 µM] | 90% [2.5 µM] | 116% [2.5 µM] | 99.6% [2.5 µM] | 102% [2.5 µM] | 94.4% [2.5 µM]
COC(=O)[C@]12CC[C@@H](C)[C@H](C)[C@@H]1C1=CC(=O)[C@@H]3[C@@]4(C)C[C@@H](O)[C@H](O)[C@@]5(C)COC(=C45)C[C@@]3(C)[C@]1(C)CC2 | 26.5% | 27.4% | 32.8% | 60.8% | 39.5% | 49.2% | 41.3% | 57% |  | 33.6% | 75.8% | 55% | 65.8% | 83.3% | 69.5% | 37.5% | 59.7% | 24.6% | 71.1%
Clc1ccc(Cn2cc(-c3nc4ccc(Br)nc4n3Cc3ccc(Cl)cc3)c3cccnc32)cc1 | 87.2% | 96.3% | 64.1% | 89.2% | 94.8% | 65.7% | 74.3% | 85.4% |  | 89.2% | 77.8% | 86.8% | 51.7% | 112% | 75% | 76.4% | 78.6% | 59.3% | 82%
Cn1c(=O)c2c(ncn2CC(=O)Nc2ccc(S(N)(=O)=O)cc2)n(C)c1=O | 106% | 94.8% | 87.8% | 102% | 96.6% | 83.4% | 111% | 97.6% | 115 | 104% | 103% | 105% |  | 91.8% | 111% | 105% | 97.5% | 103% | 93.8%
N#CCCCCCn1c2ccccc2c2c3c(c4c5ccccc5n(CCCCCC#N)c4c21)C(=O)N(O)C3=O | 97.3% | 68% | 100% | 66.7% | 83.8% | 68.5% | 74.2% | 24% |  | 85% | 95% | 79.8% | 58.2% | 95.3% | 83.8% | 107% | 74.5% | 73.8% | 0.852% (active)
